Source: PubChem (National Center for Advancing Translational Sciences (NCATS))
Only some compounds are listed: those with a hit (about 2.8% of all), similar ones and a draw of the others.
TGFb SMAD3 inh: inhibitors of TGF-b signaling; actives 1.2% (n = 410,000); HepG2 CAGA-GFP TGF-b/SMAD3 reporter, GFP fluorescence, 18 h; TGF-beta stimulated, 500 pg/mL final; Potency, µM (doses to about 46.1 µM), for inactives: at the highest dose activity, negative = inhibition, actives largely listed as inhibitors; note: potency is the fitted concentration of half-maximal effect; % is set by controls: 0 for no effect and ±100 for the full control effect; nearly all actives have a fitted effect of over 65% in size
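Inhibition of TGF-beta-driven CAGA-GFP reporter expression in HEPG2 cells is measured by cellular GFP fluorescence after 18 h stimulation with 500 pg/mL recombinant TGF-beta in 1% FBS medium at 37 degrees C.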
HTT ATP protect: cytoprotection in Huntington HTT-Q103 PC12 cell model. Potency, µM (titrated, usually from 56.4 µM), without a hit: cytoprotection (ATP increase), most hits filed as activators. PC12 HTT-Q103 induced, cytoprotection, ATP luminescence, 40 h. actives 0.14% (n = 230,000); note: potency is the fitted concentration of half-maximal effect; % of control where 0% means no effect; nearly all actives have a fitted effect of over 45% in size
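PC12 cells stably carrying ecdysone-inducible Htt exon 1 (Q103)–GFP were induced with 100 nM tebufenozide (final) alongside library compounds in a dose series. Cytoprotection was scored as retained ATP by ATPlite luminescence.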
HepG2 tox-1: counter-screen for TGF-b inhibitors: cytotoxicity in HepG2 cells | HepG2 CAGA-GFP viability, ATP luminescence, 18 h | Potency, µM (doses to about 46.1 µM), for the others: at the top dose activity change, negative = cytotoxicity, actives largely listed as cytotoxic | actives 0.76% (n = 410,000) | AID 588856; note: potency is the fitted concentration of half-maximal effect
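CellTiter-Glo luminescence gave cytotoxicity after 18 hours at 37 degrees C. The cells were HepG2 CAGA-GFP in 1% FBS DMEM, stimulated with 500 pg/mL TGF-beta after compound addition. %Activity was normalised to no-cell wells (complete cell-killing) and DMSO (no toxicity), and curves were fitted and classified.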
ATXN viability: viability counter-screen for ATXN expression inhibitors; S2 cells (HEK-293 line with an ATXN2-luciferase reporter) viability, CellTiter-Fluor protease fluorescence, 24 h; Potency, µM (doses to about 56.7 µM), hits mostly cytotoxic; actives 0.49% (n = 400,000); AID 651635; note: potency is the fitted concentration of half-maximal effect; nearly all actives have a fitted effect of over 40% in size
HTT aggregate: mutant huntingtin aggregation inhibition. PC12 HttQ103-GFP aggregates, Acumen cytometry, 40 h. Potency, µM (titrated, usually from 46.1 µM), inactives show at the highest dose activity change, negative = inhibition, hits mostly inhibitors. actives 1.1% (n = 220,000); note: potency is the fitted concentration of half-maximal effect; % is set by controls: 0 for no effect and ±100 for the full control effect; nearly all actives have a fitted effect of over 60% in size
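Read-out: GFP aggregate count by laser scanning cytometer (488 nm excitation, 500-530 nm emission, 1–25 µm objects >6 SD above background). Cells: PC12, inducible HTTex1-Q103-GFP, 100 nM tebufenozide; compounds titrated.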
ATXN2 expr inh: ATXN2 expression inhibition. HEK-293 ATXN2-luciferase reporter, luminescence, 24 h. Potency, µM (titrated, usually from 57 µM), without a hit: at the top dose activity change, negative = inhibition, actives largely listed as inhibitors. actives 0.72% (n = 360,000); note: potency is the fitted concentration of half-maximal effect; % is set by controls: 0 for no effect and ±100 for the full control effect; nearly all actives have a fitted effect of over 55% in size
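ATXN2-luciferase reporter cells (luciferase flanked by upstream and downstream ATXN2 gene portions) were treated 24 h at 37 °C with compounds at up to 57 uM. SteadyGlo luminescence gave expression; GF-AFC fluorescence gave viability.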
TGFb confirm: confirmation of TGF-b signaling inhibitors in HepG2 reporter cells; shares compounds with TGFb SMAD3 inh; HepG2 CAGA-GFP TGF-b reporter, GFP fluorescence, 18 h; cells stimulated with TGF-beta, 500 pg/mL; Potency, µM (doses to about 46.1 µM), inactives show top-dose activity, negative = inhibition, actives largely listed as inhibitors; actives 63% (n = 1,600); AID 720534; note: potency is the fitted concentration of half-maximal effect; % is set by controls: 0 for no effect and ±100 for the full control effect; nearly all actives have a fitted effect of over 65% in size
HepG2 tox-2: HepG2 cytotoxicity, TGF-b inhibitor counterscreen | shares compounds with TGFb SMAD3 inh | actives 27% (n = 1,600) | AID 720535 | HepG2 CAGA-GFP viability, ATP luminescence, 18 h; cells stimulated with TGF-beta, 500 pg/mL | Potency, µM (highest dose often 46.1 µM), for the others: at the highest dose activity, negative = cytotoxicity, actives largely listed as inhibitors; note: potency is the fitted concentration of half-maximal effect; % is set by controls: 0 for no effect and ±100 for the full control effect; nearly all actives have a fitted effect of over 70% in size
TGFb CCL64 inh: blocks TGF-b signaling in CCL64 reporter cells; actives 41% (n = 1,600); Potency, µM (doses to about 46.1 µM), for the others: at the top dose activity, negative = inhibition, actives largely listed as inhibitors; shares compounds with TGFb SMAD3 inh; CCL64 CAGA-GFP reporter, TGF-b stimulated, GFP fluorescence, 18 h; note: potency is the fitted concentration of half-maximal effect; nearly all actives have a fitted effect of over 65% in size
TGFb COP inh: TGF-b inhibition validated with COP promoter. shares compounds with TGFb SMAD3 inh. HepG2 COP-GFP TGF-b reporter, GFP fluorescence, 18 h; cells stimulated by added recombinant TGF-beta. Potency, µM (titrated, usually from 46.1 µM), without a hit: at the top dose activity, negative = inhibition, most hits filed as inhibitors. actives 3% (n = 1,600). AID 720537; note: potency is the fitted concentration of half-maximal effect; nearly all actives have a fitted effect of over 70% in size
SK-N-SH 3D tox: SK-N-SH 3D spheroid viability loss; shares compounds with ATXN2 expr inh; SK-N-SH 3D spheroid viability, PI/Hoechst imaging, 72 h; Potency, µM (highest dose often 30.7 µM), hits mostly inhibitors; actives 70% (n = 65)
SJ-GBM2 3D tox: SJ-GBM2 spheroid viability loss, orthogonal 3D screen; actives 80% (n = 65); SJ-GBM2 3D spheroid viability, PI/Hoechst imaging, 72 h; shares compounds with ATXN2 expr inh; AID 1347136; Potency, µM (doses to about 30.7 µM), usual class: inhibitors
Daoy 3D tox: reduced viability of Daoy 3D spheroids, orthogonal test; shares compounds with ATXN2 expr inh; Daoy 3D spheroid viability, PI/Hoechst imaging, 72 h; Potency, µM (titrated, usually from 30.7 µM), usual class: inhibitors; actives 50% (n = 65)
TC32 3D caspase: activates caspase in TC32 3D spheroids. shares compounds with ATXN2 expr inh. Potency, µM (titrated, usually from 30.7 µM), hits mostly inhibitors. TC32 3D spheroids, caspase-3/7 fluorescence imaging, 24 h. actives 30% (n = 65)
TC32 3D tox: reduced viability of TC32 3D spheroids, orthogonal test. shares compounds with ATXN2 expr inh. actives 60% (n = 65). Potency, µM (highest dose often 30.7 µM), hits mostly inhibitors. AID 1347139. TC32 3D spheroid viability, PI/Hoechst imaging, 72 h
MG63 spheroid: kills MG-63 (6-TG R) spheroids in orthogonal 3D test; shares compounds with ATXN2 expr inh; MG-63 (6-TG R) 3D spheroid viability, PI/Hoechst imaging, 72 h; Potency, µM (doses to about 30.7 µM), hits mostly inhibitors; actives 50% (n = 65); AID 1347140
RD spheroid: kills RD rhabdomyosarcoma spheroids in orthogonal 3D test; shares compounds with ATXN2 expr inh; RD rhabdomyosarcoma 3D spheroid viability, PI/Hoechst imaging, 72 h; Potency, µM (top dose mostly 30.7 µM), hits mostly inhibitors; actives 50% (n = 65)
* = called active by the depositor; i = inactive; ? = inconclusive; . = no result shown; ! = a repeat was not active; [ ] = remark or other dose. Calls come from the whole dose curve; as a rule, active = well fitted curve in the direction sought with a large enough effect; inconclusive = small, poorly fitted or top-dose-only effect, or another doubt; inactive = no such curve, though single readings can be large; an effect the other way counts as inactive or inconclusive.

SMILES	TGFb SMAD3 inh	HTT ATP protect	HepG2 tox-1	ATXN viability	HTT aggregate	ATXN2 expr inh	TGFb confirm	HepG2 tox-2	TGFb CCL64 inh	TGFb COP inh	others
COc1cc2c3c(c1OC)Oc1ccc(cc1)C[C@H]1c4c(cc(OC)c(OC)c4Oc4ccc(cc4)C[C@@H]3N(C)CC2)CCN1C	-10.4%	.	-35.4%	.	.	?	.	.	.	.
C=C1C[C@H]2[C@H]3CCC(=O)[C@@]3(C)CC[C@@H]2[C@@]2(C)C=CC(=O)C=C12	.	.	.	.	.	-0.9%	.	.	.	.
C=C[C@@H]1CN2CC[C@@H]1C[C@H]2[C@H](O)c1ccnc2ccccc12	.	-25.3%	.	.	.	.	.	.	.	.
Nc1nc(F)nc2c1ncn2[C@@H]1O[C@H](CO)[C@@H](O)[C@@H]1O	0.501µM*	.	-38.1%	i	9.9%	1.72µM*!	0.461µM*	0.461µM*	-33.2%	42.0%	SK-N-SH 3D tox=0.456µM*;SJ-GBM2 3D tox=0.287µM*;Daoy 3D tox=0.362µM*;TC32 3D caspase=3.62µM*;TC32 3D tox=2.04µM*;MG63 spheroid=0.204µM*;RD spheroid=1.44µM*
c1ccc(C2c3ccccc3-n3nncc3CN2CC2CCCCC2)cc1 (stereo unspecified)	11.2µM*	.	-9.8%	i	.	-19.4%	18.4µM*	?	25.9µM*	25.6%
